PubChem BioAssay (NCATS)
Records with an inconclusive call do not appear. A call without a number means that no potency is given here. The source made the active and inactive calls. Unless noted, the call rests on the fitted dose curve; in most records, active means well fitted inhibition curve with a large enough effect; inconclusive means small, poorly fitted or top-dose-only effect; inactive means flat fitted curve, though single readings scatter.

How the values were obtained:
[1] = qHTS profiling for inhibitors of Plasmodium falciparum proliferation (AID 504749); further: nearly all actives have a fitted effect of over 60% in size; further: potency means the concentration at half of the fitted maximal effect; conditions: P. falciparum in erythrocytes, SYBR Green DNA, 72 h; series mostly up to 28.7 µM
Outline: (§1)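 Fluorescence of SYBR Green-bound parasite DNA, read at 485/535 nm, served as the growth measure. Infected erythrocytes were cultured with compound 72 h; artemisinin (0.29 uM) and DMSO wells defined the normalization range.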

3D7 = test: as above; conditions: P. falciparum in erythrocytes, SYBR Green DNA, 72 h; series mostly up to 28.7 µM
Outline: as §1

7G8 = test: as above; conditions: P. falciparum in erythrocytes, SYBR Green DNA, 72 h; series mostly up to 28.7 µM
Outline: as §1

AS120 = test: as above; conditions: P. falciparum in erythrocytes, SYBR Green DNA, 72 h; series mostly up to 28.7 µM
Outline: as §1

C2A = test: as above; conditions: P. falciparum in erythrocytes, SYBR Green DNA, 72 h; series mostly up to 28.7 µM
Outline: as §1

CP192 = test: as above; conditions: P. falciparum in erythrocytes, SYBR Green DNA, 72 h; series mostly up to 28.7 µM
Outline: as §1

CP203 = test: as above; conditions: P. falciparum in erythrocytes, SYBR Green DNA, 72 h; series mostly up to 28.7 µM
Outline: as §1

CP211 = test: as above; conditions: P. falciparum in erythrocytes, SYBR Green DNA, 72 h; series mostly up to 28.7 µM
Outline: as §1

CP238 = test: as above; conditions: P. falciparum in erythrocytes, SYBR Green DNA, 72 h; series mostly up to 28.7 µM
Outline: as §1

AA1029 = test: as above; conditions: P. falciparum in erythrocytes, SYBR Green DNA, 72 h; series mostly up to 28.7 µM
Outline: as §1

ATS189 = test: as above; conditions: P. falciparum in erythrocytes, SYBR Green DNA, 72 h; series mostly up to 28.7 µM
Outline: as §1

ATS95 = test: as above; conditions: P. falciparum in erythrocytes, SYBR Green DNA, 72 h; series mostly up to 28.7 µM
Outline: as §1

CP185 = test: as above; conditions: P. falciparum in erythrocytes, SYBR Green DNA, 72 h; series mostly up to 28.7 µM
Outline: as §1

CP191 = test: as above; conditions: P. falciparum in erythrocytes, SYBR Green DNA, 72 h; series mostly up to 28.7 µM
Outline: as §1

CP194 = test: as above; conditions: P. falciparum in erythrocytes, SYBR Green DNA, 72 h; series mostly up to 28.7 µM
Outline: as §1

CP201 = test: as above; conditions: P. falciparum in erythrocytes, SYBR Green DNA, 72 h; series mostly up to 28.7 µM
Outline: as §1

CP215 = test: as above; conditions: P. falciparum in erythrocytes, SYBR Green DNA, 72 h; series mostly up to 28.7 µM
Outline: as §1

CP217 = test: as above; conditions: P. falciparum in erythrocytes, SYBR Green DNA, 72 h; series mostly up to 28.7 µM
Outline: as §1

CP237 = test: as above; conditions: P. falciparum in erythrocytes, SYBR Green DNA, 72 h; series mostly up to 28.7 µM
Outline: as §1

[2] = qHTS drug screen for cell cycle checkpoint inhibitors in PARPi-resistant BRCA-mutant ovarian cancer cell lines. (AID 1963452; calls by dose curve); conditions: PEO1/OlaR viability, CellTiter-Glo luminescence, 96 h, stronger effect = lower value
Outline: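 PEO1, PEO4 and PEO1/OlaR ovarian cancer cells, 600 per well, exposed 96 h at 37C to a dilution series. Viability read by CellTiter-Glo luminescence, normalized to DMSO and empty wells; activity summarized as Z-AUC.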

[3] = measured here: PEO1 parental Z-AUC

Q: For `CN1C2CCC1CC(OC(c1ccccc1)c1ccccc1)C2` (stereo unspecified), which outcome [1] is on record?
A: inactive

Q: What about the Potency (3D7) of the same compound?
A: inactive

Q: What about the Potency (7G8) of the same compound?
A: 4.47 µM (active)

Q: And the outcome (AS120)?
A: inactive

Q: And the outcome (C2A)?
A: inactive

Q: And the Potency (CP192)?
A: inactive

Q: And the Potency (CP203)?
A: inactive

Q: And the outcome (CP211)?
A: inactive

Q: What about the outcome (CP238) of the same compound?
A: inactive

Q: Which outcome [1] does the source give for `CC(C)NC[C@H](O)COc1ccc(CC(N)=O)cc1` here?
A: inactive

Q: And the Potency (3D7)?
A: inactive

Q: And the Potency (7G8)?
A: inactive

Q: And the outcome (AA1029)?
A: inactive

Q: What about the outcome (AS120) of the same compound?
A: inactive

Q: And the Potency (ATS189)?
A: inactive

Q: What about the outcome (ATS95) of the same compound?
A: inactive

Q: What about the outcome (C2A) of the same compound?
A: inactive

Q: What about the outcome (CP185) of the same compound?
A: inactive

Q: And the Potency (CP191)?
A: inactive

Q: And the Potency (CP192)?
A: inactive

Q: And the outcome (CP194)?
A: inactive

Q: What about the outcome (CP201) of the same compound?
A: inactive

Q: What about the Potency (CP203) of the same compound?
A: inactive

Q: And the outcome (CP211)?
A: inactive

Q: And the outcome (CP215)?
A: inactive

Q: What about the outcome (CP217) of the same compound?
A: inactive

Q: What about the Potency (CP237) of the same compound?
A: inactive

Q: What about the outcome (CP238) of the same compound?
A: inactive

Q: For `COc1cc(/C=C(\C#N)C(=O)Nc2nnc(C(F)(F)F)s2)ccc1OCc1ccc(C(F)(F)F)cc1C(F)(F)F`, which Z-AUC [2] is on record?
A: 0.582 (inactive)

Q: And the Z-AUC [2, 3]?
A: 0.483

Q: What about the Z-AUC ([2]; measured here: PEO4 Z-AUC) of the same compound?
A: 0.578

Q: Which Potency (3D7) does the source give for `c1ccc(C2CN3CCSC3=N2)cc1` (stereo unspecified) here?
A: 11.2 µM (active)

Q: And the Potency (7G8)?
A: 0.794 µM (active)

Q: What about the Potency (ATS189) of the same compound?
A: 5.01 µM (active)

Q: What about the Potency (CP191) of the same compound?
A: 7.94 µM (active)

Q: What about the Potency (CP192) of the same compound?
A: 19 µM (active)

Q: And the outcome (CP201)?
A: inactive

Q: And the Potency (CP203)?
A: 16.9 µM (active)

Q: And the Potency (CP237)?
A: 3.98 µM (active)

Q: What does the source list for `CCCCCCCCCCCCCCCCCCOC[C@H](COP(=O)([O-])OCC[N+](C)(C)C)OC`?
A: outcome [1]: inactive; Potency (3D7): inactive; Potency (7G8): inactive; outcome (AA1029): inactive; outcome (AS120): inactive; Potency (ATS189): inactive; outcome (ATS95): inactive; outcome (C2A): inactive; outcome (CP185): inactive; Potency (CP191): inactive; Potency (CP192): inactive; outcome (CP194): inactive; outcome (CP201): inactive; Potency (CP203): inactive; outcome (CP211): inactive; outcome (CP215): inactive; outcome (CP217): inactive; Potency (CP237): inactive; outcome (CP238): inactive

Q: For `CN(C)S(=O)(=O)c1ccc2c(c1)/C(=C/c1cc3c([nH]1)CCCC3)C(=O)N2`, which Z-AUC [2] is on record?
A: 1.05 (inactive)

Q: What about the Z-AUC [2, 3] of the same compound?
A: 0.668

Q: What about the Z-AUC ([2]; measured here: PEO4 Z-AUC) of the same compound?
A: 0.277

Q: Which Z-AUC [2] does the source give for `O=C1Nc2ccc(I)cc2/C1=C/c1cc(Br)c(O)c(Br)c1` here?
A: 1.3 (inactive)

Q: And the Z-AUC [2, 3]?
A: 0.638

Q: What about the Z-AUC ([2]; measured here: PEO4 Z-AUC) of the same compound?
A: 0.686

Q: What does the source list for `CCCc1c(OCCCOc2ccc(OCC(=O)O)cc2)ccc(C(C)=O)c1O`?
A: Z-AUC [2]: 1.58 (inactive); Z-AUC [2, 3]: 1.27; Z-AUC ([2]; measured here: PEO4 Z-AUC): 1.18

Q: For `CC1=C(/C=C/C(C)=C/C=C/C(C)=C\C(=O)O)C(C)(C)CCC1`, which Z-AUC [2] is on record?
A: -0.242 (inactive)

Q: And the Z-AUC [2, 3]?
A: 0.115

Q: What about the Z-AUC ([2]; measured here: PEO4 Z-AUC) of the same compound?
A: 0.0344

Q: Which results are given for `CCCCCCCCCCCCCCC[C@H](O)[C@H](N)CO`?
A: outcome [1]: inactive; Potency (3D7): inactive; outcome (AA1029): inactive; outcome (AS120): inactive; Potency (ATS189): inactive; outcome (ATS95): inactive; outcome (C2A): inactive; outcome (CP185): inactive; Potency (CP191): inactive; Potency (CP192): inactive; outcome (CP194): inactive; outcome (CP201): inactive; Potency (CP203): inactive; outcome (CP211): inactive; outcome (CP215): inactive; outcome (CP217): inactive; Potency (CP237): inactive; outcome (CP238): inactive

Q: With `CC(O)C(O)[C@H]1CNc2nc(N)[nH]c(=O)c2N1` (stereo partly specified) as the compound, how does the outcome [1] read?
A: inactive

Q: What about the Potency (3D7) of the same compound?
A: inactive

Q: And the outcome (AA1029)?
A: inactive

Q: What about the outcome (AS120) of the same compound?
A: inactive

Q: And the Potency (ATS189)?
A: inactive

Q: What about the outcome (ATS95) of the same compound?
A: inactive

Q: What about the outcome (C2A) of the same compound?
A: inactive

Q: What about the outcome (CP185) of the same compound?
A: inactive

Q: What about the Potency (CP191) of the same compound?
A: inactive

Q: And the Potency (CP192)?
A: inactive

Q: And the outcome (CP194)?
A: inactive

Q: And the outcome (CP201)?
A: inactive

Q: And the Potency (CP203)?
A: inactive

Q: And the outcome (CP211)?
A: inactive

Q: What about the outcome (CP215) of the same compound?
A: inactive

Q: What about the outcome (CP217) of the same compound?
A: inactive

Q: What about the Potency (CP237) of the same compound?
A: inactive

Q: And the outcome (CP238)?
A: inactive
